In all, about 5,500 compounds went through this assay and about 2,000 (36%) were called active. Not shown: some 18% with an inconclusive outcome. No stated cut-off is given here; in the data, active means normalized growth mostly below about 0.91 (no sharp cut-off); inconclusive means no clear call, values can overlap the other calls; inactive means mostly above about 0.92. This is one part of the list.
Test: chemical genetic growth profiling, strain panel (AID 1159580);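 further: tested at 20 µM; growth read once vehicle control cultures reached saturation at 30 °C; 1 = growth at the plate median or of vehicle wells; lower values mean less growth of the strain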
Details: S. cerevisiae deletion strains, growth OD

Measured: normalized growth

CC(=O)O[C@H]1CC[C@@]2(C)C(=CCC3C2CC[C@]2(C)C(=O)CCC32)C1 (stereo partly drawn)
inactive: locus YAL030W, strain snc1, active compounds read low 1.02 | locus YBL061C, strain skt5, active compounds read low 1.02 | locus YBR009C, strain hhf1, active compounds read low 0.908 | locus YBR023C, strain chs3, active compounds read low 0.961 | locus YBR171W, strain sec66, active compounds read low 1.02 | locus YBR229C, strain ROT2, active compounds read low 1 | locus YBR231C, strain swc5, active compounds read low 1.04 | locus YBR279W, strain paf1, active compounds read low 0.975 | locus YCL011C, strain gbp2, active compounds read low 0.912 | locus YCL016C, strain dcc1, active compounds read low 0.917 | locus YCL069W, strain vba3, active compounds read low 0.951 | locus YCR088W, strain abp1, active compounds read low 1.05 | locus YDL005C, strain med2, active compounds read low 1.02 | locus YDL040C, strain nat1, active compounds read low 1.03 | locus YDL101C, strain DUN1, active compounds read low 0.981 | locus YDL185W, strain tfp1, active compounds read low 1.01 | locus YDL192W, strain arf1, active compounds read low 1.01 | locus YDR001C, strain nth1, active compounds read low 1.04 | locus YDR069C, strain doa4, active compounds read low 1.02 | locus YDR101C, strain arx1, active compounds read low 0.932 | locus YDR159W, strain sac3, active compounds read low 1.01 | locus YDR297W, strain sur2, active compounds read low 0.99 | locus YDR334W, strain swr1, active compounds read low 1.06 | locus YDR335W, strain msn5, active compounds read low 0.937 | locus YDR388W, active compounds read low 1.02 | locus YEL003W, strain gim4, active compounds read low 0.942 | locus YEL037C, strain rad23, active compounds read low 0.994 | locus YEL061C, strain CIN8 (second series), active compounds read low 1.02 | locus YEL061C, strain CIN8, active compounds read low 0.928 | locus YER015W, strain faa2, active compounds read low 0.948 | locus YER016W, strain bim1, active compounds read low 1.02 | locus YER110C, active compounds read low 1.03 | locus YER111C, strain swi4, active compounds read low 1.03 | locus YER155C, strain BEM2 (second series), active compounds read low 0.991 | locus YFR010W, strain ubp6, active compounds read low 0.96 | locus YGL078C, strain dbp3, active compounds read low 0.979 | locus YGL167C, strain pmr1, active compounds read low 1.02 | locus YGL173C, strain kem1, active compounds read low 1 | locus YGL227W, strain vid30, active compounds read low 1.04 | locus YGL240W, strain doc1, active compounds read low 1.02 | locus YGL253W, strain hxk2, active compounds read low 0.939 | locus YGR229C, strain SMI1, active compounds read low 0.813 | locus YGR252W, strain gcn5, active compounds read low 0.81 | locus YHR013C, strain ard1, active compounds read low 0.966 | locus YHR027C, strain rpn1, active compounds read low 1.02 | locus YHR079C, strain IRE1 (second series), active compounds read low 0.962 | locus YHR094C, strain hxt1, active compounds read low 1.04 | locus YHR142W, strain chs7, active compounds read low 0.877 | locus YHR200W, strain rpn10, active compounds read low 0.961 | locus YIL073C, strain SPO22, active compounds read low 0.679 | locus YIL125W, strain kgd1, active compounds read low 1 | locus YIR030C, strain dcg1, active compounds read low 1.02 | locus YJL092W, strain hpr5, active compounds read low 1 | locus YJL095W, strain BCK1 (second series), active compounds read low 1.01 | locus YJL115W, strain asf1, active compounds read low 1.05 | locus YJL129C, strain trk1, active compounds read low 0.939 | locus YJL134W, strain LCB3, active compounds read low 1.02 | locus YJL154C, strain vps35, active compounds read low 1.03 | locus YJL166W, strain qcr8, active compounds read low 0.903 | locus YJL168C, strain set2, active compounds read low 1.02 | locus YJL187C, strain SWE1 (second series), active compounds read low 0.887 | locus YJR043C, strain POL32, active compounds read low 0.857 | locus YJR075W, strain HOC1, active compounds read low 0.887 | locus YKL009W, strain mrt4, active compounds read low 0.938 | locus YKL068W, active compounds read low 1.03 | locus YKL085W, strain MDH1 (second series), active compounds read low 0.964 | locus YKL085W, strain MDH1, active compounds read low 0.964 | locus YKL160W, strain elf1, active compounds read low 0.906 | locus YKL190W, strain CNB1, active compounds read low 0.945 | locus YKR001C, strain vps1, active compounds read low 0.961 | locus YKR026C, strain gcn3, active compounds read low 1.05 | locus YKR091W, strain srl3, active compounds read low 1.03 | locus YLL001W, strain dnm1, active compounds read low 0.918 | locus YLL026W, active compounds read low 1.02 | locus YLL041C, strain sdh2, active compounds read low 1.03 | locus YLR027C, strain aat2, active compounds read low 0.954 | locus YLR058C, strain SHM2, active compounds read low 0.892 | locus YLR102C, strain apc9, active compounds read low 1.04 | locus YLR221C, strain rsa3, active compounds read low 0.966 | locus YLR258W, strain gsy2, active compounds read low 0.952 | locus YLR268W, strain sec22, active compounds read low 0.887 | locus YLR342W, strain FKS1, active compounds read low 0.976 | locus YLR357W, strain rsc2, active compounds read low 1.1 | locus YLR370C, strain arc18, active compounds read low 1.01 | locus YLR371W, strain rom2, active compounds read low 1.02 | locus YLR384C, strain iki3, active compounds read low 1.03 | locus YML016C, strain PPZ1, active compounds read low 0.947 | locus YML120C, strain ndi1, active compounds read low 0.928 | locus YML124C, strain tub3, active compounds read low 1.03 | locus YMR058W, strain fet3, active compounds read low 0.988 | locus YMR078C, strain ctf18, active compounds read low 1.01 | locus YMR125W, strain sto1, active compounds read low 1.05 | locus YMR129W, active compounds read low 1.03 | locus YMR205C, strain PFK2, active compounds read low 0.876 | locus YMR231W, strain pep5, active compounds read low 1.01 | locus YMR263W, strain SAP30, active compounds read low 0.943 | locus YMR307W, strain GAS1, active compounds read low 0.865 | locus YNL067W, strain RPL9B, active compounds read low 0.887 | locus YNL209W, strain ssb2, active compounds read low 0.942 | locus YNL248C, strain rpa49, active compounds read low 0.98 | locus YNL250W, strain rad50, active compounds read low 0.914 | locus YNL271C, strain bni1, active compounds read low 0.965 | locus YNL322C, strain KRE1 (second series), active compounds read low 1.04 | locus YNR049C, strain mso1, active compounds read low 1.04 | locus YOL012C, strain htz1 1.72 | locus YOR001W, strain rrp6, active compounds read low 0.969 | locus YOR061W, strain CKA2, active compounds read low 0.89 | locus YOR069W, strain VPS5, active compounds read low 0.988 | locus YOR070C, strain gyp1, active compounds read low 0.937 | locus YOR080W, strain dia2, active compounds read low 1 | locus YOR083W, strain WHI5, active compounds read low 0.903 | locus YOR106W, strain vam3, active compounds read low 0.883 | locus YOR136W, strain idh2, active compounds read low 0.95 | locus YOR144C, strain elg1, active compounds read low 0.989 | locus YOR265W, strain rbl2, active compounds read low 0.973 | locus YOR270C, strain vph1, active compounds read low 1.05 | locus YOR290C, strain snf2, active compounds read low 0.881 | locus YOR316C, strain cot1, active compounds read low 1.02 | locus YPL051W, strain arl3, active compounds read low 0.953 | locus YPL240C, strain hsp82, active compounds read low 0.983 | locus YPL241C, strain CIN2, active compounds read low 1 | locus YPR119W, strain clb2, active compounds read low 1.04 | locus YPR141C, strain kar3, active compounds read low 1.04 | locus YPR163C, strain tif3, active compounds read low 0.941 | locus YPR167C, strain met16, active compounds read low 0.97
active: locus YAL013W, strain DEP1, active compounds read low 0.775 | locus YAL021C, strain ccr4, active compounds read low 0.877 | locus YAL026C, strain drs2, active compounds read low 0.6 | locus YBR021W, strain FUR4, active compounds read low 0.833 | locus YCL029C, strain bik1, active compounds read low 0.895 | locus YDL035C, strain GPR1, active compounds read low 0.686 | locus YDL074C, strain BRE1, active compounds read low 0.612 | locus YDR137W, strain rgp1, active compounds read low 0.568 | locus YDR162C, strain NBP2, active compounds read low 0.596 | locus YDR195W, strain ref2 1.3 [resistant] | locus YDR318W, strain mcm21, active compounds read low 0.844 | locus YDR392W, strain spt3, active compounds read low 0.43 | locus YDR502C, strain sam2, active compounds read low 0.843 | locus YER155C, strain BEM2, active compounds read low 0.752 | locus YER167W, strain BCK2, active compounds read low 0.892 | locus YGL086W, strain mad1, active compounds read low 0.884 | locus YGL248W, strain PDE1, active compounds read low 0.721 | locus YGR135W, strain pre9, active compounds read low 0.884 | locus YHR030C, strain SLT2, active compounds read low 0.779 | locus YHR129C, strain ARP1, active compounds read low 0.788 | locus YIL066C, strain RNR3, active compounds read low 0.812 | locus YJL095W, strain BCK1, active compounds read low 0.433 | locus YJL164C, strain tpk1, active compounds read low 0.906 | locus YLR039C, strain RIC1, active compounds read low 0.403 | locus YLR262C, strain YPT6 (second series), active compounds read low 0.514 | locus YLR262C, strain YPT6, active compounds read low 0.413 | locus YLR320W, strain mms22, active compounds read low 0.846 | locus YLR330W, strain CHS5, active compounds read low 0.814 | locus YLR342W, strain FKS1 (second series), active compounds read low 0.742 | locus YLR418C, strain cdc73, active compounds read low 0.698 | locus YML032C, strain rad52, active compounds read low 0.866 | locus YMR223W, strain ubp8, active compounds read low 0.878 | locus YNL071W, strain lat1, active compounds read low 0.758 | locus YNL233W, strain BNI4, active compounds read low 0.724 | locus YNL298W, strain CLA4, active compounds read low 0.859 | locus YNL307C, strain MCK1, active compounds read low 0.516 | locus YNR052C, strain pop2, active compounds read low 0.85 | locus YOL147C, strain pex11, active compounds read low 0.92 | locus YOR184W, strain ser1, active compounds read low 0.477 | locus YPL055C, strain LGE1, active compounds read low 0.594 | locus YPL078C, strain atp4, active compounds read low 0.891 | locus YPL106C, strain sse1, active compounds read low 1.22 [resistant] | strain wtn01, active compounds read low 0.848

Reference: PubChem BioAssay AID1159580 (chemical genetic matrix, 2015)
